Here are results for 4 molecules from PubChem BioAssay.

Results filed as inconclusive are left out. Active and inactive are the calls of the source.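 Rule for the calls, unless noted: active = inhibition above 50%, about 3 SD of the validation set; inactive = the rest.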

A short description of assay [1]: yeast TOR pathway RPL19A-GFP modulators, primary screen, cell-based, S. cerevisiae, multiplex flow cytometry (AID 1862; in the data active = percent of DMSO control GFP below about 86%;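 note: lower values mimic rapamycin by blocking the RPL19A rise seen in DMSO cells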). The note with it: S. cerevisiae RPL19A-GFP strain, flow cytometry fluorescence, 3 h; at 10 µM; stronger effect = lower value.
Assay [2] can be described thus: modulators of MEP2-GFP levels in yeast, primary screen, S. cerevisiae, multiplex flow cytometry (AID 1867;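 active = GFP response, as percent of the DMSO control, above the screen-wide mean plus 3 SD, about 139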;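 note: median GFP channel fluorescence of barcode-gated MEP2-GFP cells measured by flow cytometry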). Conditions: S. cerevisiae MEP2-GFP strain, 3 h, at 10 µM, stronger effect = higher value, 100% means same as DMSO wells.
A short description of assay [3]: modulators of CIT2-GFP expression in yeast, primary screen, S. cerevisiae, GFP fusion, multiplex flow cytometry (AID 1870;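 active = percent response above a set limit, the screen-wide mean plus 3 SD, cut at about 130% in these data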;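 note: barcoded CIT2-GFP strain pooled with four other GFP strains with rapamycin as positive control; median GFP fluorescence per well over plate mean of DMSO wells so 100% = DMSO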). Conditions: 3 h, at 10 µM, stronger effect = higher value. A general note: In flow cytometry, cells or beads pass a laser one at a time.
A short description of assay [4]: modulators of LAP4-GFP expression in yeast, primary screen, S. cerevisiae, multiplex flow cytometry (AID 1873;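 active = GFP signal, as percent of the solvent control, above the screen mean plus 3 SD, about 149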). The note with it: 3 h, at 10 µM, stronger effect = higher value.
A short description of assay [5]: modulators of AGP1-GFP expression in yeast TOR pathway, primary screen, cell-based, multiplex flow cytometry, S. cerevisiae (AID 1887;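 active = GFP signal above the screen-wide mean plus 3 SD, that is over about 124.5% of the solvent control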;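 note: AGP1-GFP fusion strain of S. cerevisiae within a five-strain barcoded multiplex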). Conditions: 3 h, at 10 µM, stronger effect = higher value.
The nature of assay [6]: inhibitors of CD8+ T cell-vesicle binding, pilot screen, LFA-1/ICAM-1 modulator project, MLPCN validation set, flow cytometry (AID 2523;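 active = response below a set limit, under 55% cells CD8-positive and vesicle-bound, and CD8 cells' 90th-percentile brightness under 279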;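 for vesicle binding response: mean PE anti-B7-1 fluorescence of CD8+ cells relative to row control; 100% = QL9-loaded vesicles with DMSO vehicle in the same plate row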). Conditions: 2C mouse CD8+ T cells, at 7 µM, stronger effect = lower value; double positive events: measured here: CD8+/vesicle+ event percentage.
Assay [7] concerns the target Integrin beta-1 (Homo sapiens) + Integrin alpha-4 (Homo sapiens) (UniProt P13612+P05556). As to the kind of experiment: inhibition of HUTS-21 binding to VLA-4, pilot screen, VLA-4 allosteric modulator project, U937 cells, HUTS-21 mAb, flow cytometry, validation set (AID 2674).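 Note: antibody binding induced by the VLA-4 ligand LDV present at three times its Kd; 0% = LDV ligand with antibody and no compound and 100% = antibody without LDV.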 The note with it: HUTS-21 LIBS mAb binding, at 6.7 µM, stronger effect = higher value, binding induced by LDV ligand.

Assay [8] in a line: superoxide lowering in aged yeast cells, pilot screen, validation compound set (AID 2706;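 active = superoxide response below 65% of plate, a cut near 3 SD across the whole screen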;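 note: yeast exposed to compound for one week at 30 degrees C before staining; 100% = mean of all compound wells on the same plate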). Conditions: S. cerevisiae aging, superoxide DHE fluorescence; at 10 µM; stronger effect = lower value.
Assay [9] deals with Beta-adrenergic receptor kinase 1 (Homo sapiens) (UniProt P25098). Kind of assay: GRK2 binders displacing RNA aptamer, biochemical, validation, human GRK2, bead flow cytometry (AID 488806;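 active = aptamer binding inhibition above 30%, about 3 SD of noise from non-fluorescent compounds; inactive = inhibition at or below 30%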). Conditions: bead-bound GRK2, FAM-aptamer displacement, at 10 µM, stronger effect = higher value.
Assay [10] concerns the target Beta-2 adrenergic receptor (Homo sapiens) (UniProt P07550). As to the kind of experiment: beta2AR agonists driving receptor internalization, pilot screen, cell-based, FAP fluorogen, flow cytometry, validation set (AID 504459;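 active = percent response above 42, roughly 3 SD of non-fluorescent test compounds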;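 note: agonist-driven loss of surface beta2AR via internalization measured by FAP dye flow cytometry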). The note with it: Am2.2-beta2AR cells, FAP surface receptor flow cytometry; at 10 µM; stronger effect = higher value.
For assay [11], the target named is AP-2 complex subunit beta (Homo sapiens) (UniProt P63010). As to the kind of experiment: inhibitors of arrestin peptide binding to AP2, pilot screen, biochemical, validation set, GST-AP2 beads, flow cytometry (AID 504541;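 active = inhibition above 54%, about 3 SD of non-fluorescent compounds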;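 note: AP2 carries R879A mutation and is captured from E. coli lysate; bead-bound FITC arrestin peptide fluorescence measuring arrestin peptide binding to AP2; 0% = DMSO wells and 100% = excess unlabeled arrestin peptide control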). The note with it: FITC arrestin peptide, at 10 µM, stronger effect = higher value, AP2 beta2 appendage fragment, R879A mutant.
A short description of assay [12]: yeast V-ATPase proton transport modulators, S. cerevisiae, pHLuorin, HTS validation (AID 504600; in the data active = response above about 15%;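 note: plate controls were DMSO for no effect and reference compound for full effect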). Conditions: S. cerevisiae pHLuorin cytosolic pH, at 10 µM, stronger effect = higher value.
Assay [13] has as its system anti-desmoglein-3 scFv antibody binding to human DSG3. Kind of assay: inhibitors of anti-DSG3 scFv binding to DSG3, pilot screen, biochemical, validation compound set, bead-based, flow cytometry (AID 588368;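 active = binding below the plate cutoff, the plate median minus 3 SD, with a reading above zero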;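 note: signal is the median channel fluorescence of bead-bound GFP antibody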). The note with it: Protein G beads, DSG3-Fc, scFv-GFP binding, at 10 µM, stronger effect = lower value.
Assay [14] is described as follows: inhibitors of fungal efflux pumps CDR1, CDR2, MDR1, pilot screen, validation compound set, multiplex, phenotypic (AID 588506;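 active = efflux inhibition above 0.42, the validation set average plus 4 SD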;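 note: Nile Red retained in cells so higher fluorescence means more efflux inhibition; 0 = negative control wells and 1 = enniatin B 25 µM full block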). The note with it: S. cerevisiae pump-expressing triplex, Nile Red efflux flow cytometry; at 10 µM; stronger effect = higher value; the pumps come from Candida albicans.
The target in assay [15] is ATP-binding cassette sub-family B member 6 (Homo sapiens) (UniProt Q9NP58). As to the kind of experiment: ABCB6 transporter inhibitors, pilot screen, K562-ABCB6 cells, flow cytometry, validation set (AID 588550;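 active = inhibition above the screen-wide mean plus 3 SD, about 51%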;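 note: 0% = DMSO wells and 100% = benzethonium chloride 70 µM positive control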). The note with it: K562-ABCB6 porphyrin accumulation, 1 h, at 10 µM, stronger effect = higher value.
Assay [16] in a line: promoters of myeloid differentiation in arrested cells, primary screen, cell-based, GFP/MAC1 double positive, flow cytometry, validation set (AID 588685;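 active = differentiation response of at least 50%, scaled between solvent and reference control, from cells with both markers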;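 note: compound exposure lasts four days before antibody staining and flow analysis; 0% = DMSO wells and 100% = 5 µM fulvestrant positive control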). The note with it: ER-HoxA9 marrow cells, stronger effect = higher value, normalized: vehicle 0, fulvestrant 100.

Chain of Beta-2 adrenergic receptor (Homo sapiens) (P07550 whole entry, looked up): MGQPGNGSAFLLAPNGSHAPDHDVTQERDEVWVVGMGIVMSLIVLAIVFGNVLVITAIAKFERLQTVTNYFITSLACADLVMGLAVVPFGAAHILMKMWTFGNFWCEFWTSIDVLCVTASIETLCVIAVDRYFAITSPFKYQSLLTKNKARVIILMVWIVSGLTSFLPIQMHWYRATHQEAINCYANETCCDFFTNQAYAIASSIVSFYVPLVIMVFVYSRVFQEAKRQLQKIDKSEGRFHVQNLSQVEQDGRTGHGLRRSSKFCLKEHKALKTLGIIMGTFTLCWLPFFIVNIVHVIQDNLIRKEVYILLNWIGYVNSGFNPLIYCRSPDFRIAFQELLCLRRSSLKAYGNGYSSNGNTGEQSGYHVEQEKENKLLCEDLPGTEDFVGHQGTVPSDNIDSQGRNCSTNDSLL
Chain of AP-2 complex subunit beta (Homo sapiens) (P63010 whole entry, looked up, the tested form may be a part, one chain of several): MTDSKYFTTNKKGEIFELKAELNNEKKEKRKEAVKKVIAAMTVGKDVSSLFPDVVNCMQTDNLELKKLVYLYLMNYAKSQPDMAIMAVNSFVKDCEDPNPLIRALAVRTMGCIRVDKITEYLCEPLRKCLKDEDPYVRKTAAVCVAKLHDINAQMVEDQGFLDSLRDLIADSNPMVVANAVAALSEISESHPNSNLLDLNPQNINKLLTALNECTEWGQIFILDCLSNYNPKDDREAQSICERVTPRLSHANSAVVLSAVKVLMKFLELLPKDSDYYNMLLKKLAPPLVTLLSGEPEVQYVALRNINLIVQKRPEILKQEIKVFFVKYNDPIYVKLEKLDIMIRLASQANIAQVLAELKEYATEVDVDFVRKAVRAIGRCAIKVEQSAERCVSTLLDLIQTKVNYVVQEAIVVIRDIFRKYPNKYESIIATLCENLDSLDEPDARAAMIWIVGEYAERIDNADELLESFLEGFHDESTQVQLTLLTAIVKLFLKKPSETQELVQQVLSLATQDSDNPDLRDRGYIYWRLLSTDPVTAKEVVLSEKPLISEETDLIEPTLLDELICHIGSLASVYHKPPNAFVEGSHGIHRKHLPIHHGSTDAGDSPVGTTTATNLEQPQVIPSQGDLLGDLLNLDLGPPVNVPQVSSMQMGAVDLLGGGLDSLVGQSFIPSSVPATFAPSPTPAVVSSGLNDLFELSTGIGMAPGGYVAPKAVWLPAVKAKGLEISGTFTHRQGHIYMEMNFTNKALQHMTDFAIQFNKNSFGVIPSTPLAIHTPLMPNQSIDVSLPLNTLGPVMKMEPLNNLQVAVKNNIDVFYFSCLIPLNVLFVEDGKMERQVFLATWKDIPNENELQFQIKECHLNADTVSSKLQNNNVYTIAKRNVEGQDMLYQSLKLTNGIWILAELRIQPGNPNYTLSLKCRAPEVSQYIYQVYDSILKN
Chain of Integrin beta-1 (Homo sapiens) + Integrin alpha-4 (Homo sapiens) (P05556 whole entry, looked up): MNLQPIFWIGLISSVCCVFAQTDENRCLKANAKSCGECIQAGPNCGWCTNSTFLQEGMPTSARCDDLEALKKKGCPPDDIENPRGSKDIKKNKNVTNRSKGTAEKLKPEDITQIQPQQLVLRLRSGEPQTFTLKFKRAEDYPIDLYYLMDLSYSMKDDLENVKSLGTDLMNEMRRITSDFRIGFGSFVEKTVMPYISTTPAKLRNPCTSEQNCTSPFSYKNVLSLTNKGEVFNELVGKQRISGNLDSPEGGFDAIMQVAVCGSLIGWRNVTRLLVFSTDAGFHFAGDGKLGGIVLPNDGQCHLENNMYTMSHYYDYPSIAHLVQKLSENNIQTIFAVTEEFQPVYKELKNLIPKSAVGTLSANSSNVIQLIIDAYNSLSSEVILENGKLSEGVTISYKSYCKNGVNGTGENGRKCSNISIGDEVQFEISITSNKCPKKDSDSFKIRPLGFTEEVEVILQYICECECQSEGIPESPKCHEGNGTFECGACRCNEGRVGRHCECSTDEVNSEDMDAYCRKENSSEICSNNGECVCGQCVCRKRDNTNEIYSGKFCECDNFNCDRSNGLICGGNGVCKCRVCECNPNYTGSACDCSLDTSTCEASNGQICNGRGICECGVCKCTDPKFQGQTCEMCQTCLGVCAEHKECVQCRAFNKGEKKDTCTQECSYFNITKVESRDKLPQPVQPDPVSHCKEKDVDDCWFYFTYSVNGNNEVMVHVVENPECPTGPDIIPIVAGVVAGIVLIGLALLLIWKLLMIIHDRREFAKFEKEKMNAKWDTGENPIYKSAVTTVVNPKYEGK
Chain of Integrin beta-1 (Homo sapiens) + Integrin alpha-4 (Homo sapiens) (P13612 whole entry, looked up): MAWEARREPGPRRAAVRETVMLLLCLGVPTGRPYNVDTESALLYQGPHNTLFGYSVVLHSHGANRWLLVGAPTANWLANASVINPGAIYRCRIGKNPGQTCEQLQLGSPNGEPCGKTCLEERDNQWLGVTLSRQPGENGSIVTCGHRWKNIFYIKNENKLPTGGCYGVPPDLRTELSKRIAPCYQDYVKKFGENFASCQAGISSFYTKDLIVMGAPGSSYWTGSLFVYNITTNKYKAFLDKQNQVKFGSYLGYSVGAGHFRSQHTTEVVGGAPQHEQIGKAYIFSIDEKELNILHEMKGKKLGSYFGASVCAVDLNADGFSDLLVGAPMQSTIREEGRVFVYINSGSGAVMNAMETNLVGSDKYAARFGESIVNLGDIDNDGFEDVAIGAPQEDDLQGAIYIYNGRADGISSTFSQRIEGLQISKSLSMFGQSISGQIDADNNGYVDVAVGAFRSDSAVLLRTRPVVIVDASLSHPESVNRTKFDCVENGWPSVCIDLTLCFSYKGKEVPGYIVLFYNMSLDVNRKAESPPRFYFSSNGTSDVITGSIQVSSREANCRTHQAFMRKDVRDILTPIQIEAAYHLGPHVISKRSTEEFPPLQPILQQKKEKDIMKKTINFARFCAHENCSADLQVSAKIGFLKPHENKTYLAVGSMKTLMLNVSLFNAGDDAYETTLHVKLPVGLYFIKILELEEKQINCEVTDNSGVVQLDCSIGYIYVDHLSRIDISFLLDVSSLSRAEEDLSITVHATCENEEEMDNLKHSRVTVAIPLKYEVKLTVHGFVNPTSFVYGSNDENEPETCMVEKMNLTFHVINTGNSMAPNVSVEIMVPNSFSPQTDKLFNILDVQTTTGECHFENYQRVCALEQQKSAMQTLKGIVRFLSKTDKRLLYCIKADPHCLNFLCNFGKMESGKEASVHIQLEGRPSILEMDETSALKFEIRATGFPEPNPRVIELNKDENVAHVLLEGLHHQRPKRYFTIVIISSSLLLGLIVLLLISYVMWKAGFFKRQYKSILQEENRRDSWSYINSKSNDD
Chain of Beta-adrenergic receptor kinase 1 (Homo sapiens) (P25098 whole entry, looked up): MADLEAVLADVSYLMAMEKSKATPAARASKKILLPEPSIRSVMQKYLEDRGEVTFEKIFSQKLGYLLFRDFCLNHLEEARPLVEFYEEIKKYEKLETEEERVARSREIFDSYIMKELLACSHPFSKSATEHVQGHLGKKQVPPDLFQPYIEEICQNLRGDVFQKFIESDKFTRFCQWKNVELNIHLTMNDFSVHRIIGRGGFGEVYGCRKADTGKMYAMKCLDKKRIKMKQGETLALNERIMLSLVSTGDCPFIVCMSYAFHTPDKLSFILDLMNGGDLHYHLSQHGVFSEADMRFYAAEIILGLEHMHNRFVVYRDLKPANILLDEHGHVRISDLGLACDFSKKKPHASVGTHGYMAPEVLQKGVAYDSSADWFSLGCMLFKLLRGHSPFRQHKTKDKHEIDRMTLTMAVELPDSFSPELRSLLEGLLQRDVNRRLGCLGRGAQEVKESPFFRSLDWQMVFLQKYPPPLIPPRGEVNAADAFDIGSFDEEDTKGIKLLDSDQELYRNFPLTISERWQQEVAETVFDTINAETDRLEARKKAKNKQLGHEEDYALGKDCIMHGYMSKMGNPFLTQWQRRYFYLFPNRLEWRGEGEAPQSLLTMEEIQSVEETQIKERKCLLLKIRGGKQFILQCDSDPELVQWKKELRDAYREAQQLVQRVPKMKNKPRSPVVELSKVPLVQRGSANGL
Chain of ATP-binding cassette sub-family B member 6 (Homo sapiens) (Q9NP58 whole entry, looked up): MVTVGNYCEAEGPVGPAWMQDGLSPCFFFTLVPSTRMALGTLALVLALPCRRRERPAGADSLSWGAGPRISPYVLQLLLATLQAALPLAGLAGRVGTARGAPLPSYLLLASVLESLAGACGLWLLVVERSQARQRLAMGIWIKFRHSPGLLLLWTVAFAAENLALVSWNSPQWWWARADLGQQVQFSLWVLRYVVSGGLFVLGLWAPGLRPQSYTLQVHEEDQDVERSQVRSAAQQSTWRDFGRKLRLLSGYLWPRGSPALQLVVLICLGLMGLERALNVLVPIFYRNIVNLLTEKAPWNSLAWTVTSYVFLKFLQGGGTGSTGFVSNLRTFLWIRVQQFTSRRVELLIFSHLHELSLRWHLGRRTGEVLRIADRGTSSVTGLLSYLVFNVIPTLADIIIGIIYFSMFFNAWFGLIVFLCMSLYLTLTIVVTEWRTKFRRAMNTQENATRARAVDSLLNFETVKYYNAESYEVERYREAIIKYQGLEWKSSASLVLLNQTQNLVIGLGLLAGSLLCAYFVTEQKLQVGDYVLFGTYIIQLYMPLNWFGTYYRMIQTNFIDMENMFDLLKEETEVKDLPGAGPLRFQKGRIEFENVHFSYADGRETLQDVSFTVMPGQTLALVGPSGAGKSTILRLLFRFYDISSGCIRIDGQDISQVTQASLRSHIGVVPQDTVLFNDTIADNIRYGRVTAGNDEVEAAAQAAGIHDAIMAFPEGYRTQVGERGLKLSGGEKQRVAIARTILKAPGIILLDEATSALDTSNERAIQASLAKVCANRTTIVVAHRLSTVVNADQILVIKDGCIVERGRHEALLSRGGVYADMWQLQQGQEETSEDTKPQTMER

As for `CCOc1ccc(C(=O)NCC2(c3ccccc3)CCOCC2)cc1`, in assay [1], the percent of DMSO control GFP is 99.8% (inactive). In addition, the GFP response vs DMSO was 97.7% (inactive) in assay [2] and 105% (inactive) in assay [4]. In assay [3], the percent response of DMSO control is 108% (inactive). Moreover, in [5], the GFP response, % of DMSO is 108% (inactive). In assay [6], this molecule had a double positive events of 63.3%. Moreover, the vesicle binding response in assay [6] is 172% (inactive). Further, the inhibition (as a rule, the change of the read-out against control, counted positive when it falls) in assay [7] is -13.2% (inactive); in assay [11] it was -4.75% (inactive); in assay [15], 11% (inactive). The superoxide response (% of plate) in assay [8] is 95.9% (inactive). Besides, in assay [9], the aptamer binding inhibition is -4% (inactive). The figures for the response in assay [10] and in [12] were -2.34% (inactive) and -1% (inactive), respectively. The binding (% of control) in assay [13] is 107% (inactive). For the same molecule, in assay [14], the efflux inhibition (fraction of control) was -0.11 (inactive). Further, in assay [16], the differentiation response was 10.1% (inactive).

Consider `Cc1ccc2c(c1)C1OCCC1C1N2C(=O)C2C(C(=O)O)C3C=CC21O3` (stereo not drawn), for which the percent of DMSO control GFP in [1] was 104% (inactive). Further, the GFP response vs DMSO was 107% (inactive) in assay [2] and 106% (inactive) in assay [4]. Moreover, the percent response of DMSO control in assay [3] was 110% (inactive). Further, the GFP response, % of DMSO in assay [5] is 107% (inactive). This molecule had a double positive events in assay [6] of 62.2%. In assay [6], the vesicle binding response was 207% (inactive). Moreover, the inhibition in assay [7] was 11% (inactive); in [11], 41.7% (inactive); in assay [15], 11% (inactive). The superoxide response (% of plate) in [8] was 106% (inactive). Further, the aptamer binding inhibition in assay [9] is 11% (inactive). Further, the response in assay [10] was 0.35% (inactive); in [12], 3.53% (inactive). For the same molecule, the binding (% of control) in assay [13] was 101% (inactive). Moreover, the efflux inhibition (fraction of control) in [14] was -0.32 (inactive). The differentiation response in [16] was -13.3% (inactive).

As to `CCOC(=O)c1cc2c(nc1N)CC(C)(CC)OC2` (stereo not drawn), in [1], the percent of DMSO control GFP is 101% (inactive). The GFP response vs DMSO in assay [2] is 109% (inactive); in [4], 127% (inactive). Also, the percent response of DMSO control in assay [3] was 91% (inactive). Also, the GFP response, % of DMSO in assay [5] was 100% (inactive). In assay [6], this molecule displayed a double positive events of 61.3%. The vesicle binding response in assay [6] was 170% (inactive). In addition, the inhibition was 9.13% (inactive) in assay [7], 38.2% (inactive) in assay [11] and 3% (inactive) in assay [15]. The superoxide response (% of plate) in assay [8] is 97.3% (inactive). In addition, the aptamer binding inhibition in assay [9] is -1% (inactive). For the same molecule, the response was -13.4% (inactive) in [10] and -3.65% (inactive) in assay [12]. Besides, the binding (% of control) in [13] is 105% (inactive). The efflux inhibition (fraction of control) in [14] was -0.24 (inactive). The differentiation response in [16] is 60% (active).

With `CCc1cc2c(=O)c(-c3nc(C)cs3)c(CCCC(=O)O)oc2cc1O`, the percent of DMSO control GFP in assay [1] is 103% (inactive). Also, the figures for the GFP response vs DMSO in [2] and in assay [4] were 108% (inactive) and 98% (inactive), respectively. Further, the percent response of DMSO control in assay [3] is 102% (inactive). For the same molecule, the GFP response, % of DMSO in assay [5] is 100% (inactive). In assay [6], this molecule yielded a double positive events of 54.4%. Besides, the vesicle binding response in assay [6] was 39.1% (active). The inhibition in [7] is 1.62% (inactive); in [11], -6.82% (inactive); in assay [15] it was -3% (inactive). Besides, the superoxide response (% of plate) in assay [8] is 105% (inactive). Also, the aptamer binding inhibition in assay [9] was 2% (inactive). The results for the response in assay [10] and in [12] were -4.49% (inactive) and -0.76% (inactive), respectively. The binding (% of control) in assay [13] was 114% (inactive). Moreover, in assay [14], the efflux inhibition (fraction of control) is -0.2 (inactive). In [16], the differentiation response is 2.2% (inactive).
